Screens as filed in PubChem BioAssay.
Hits are enriched below; roughly 4.8% of the tested compounds scored in any of these assays.
DAX1 inh-1 = blocks DAX1 repression of SF-1 activated StAR promoter | HEK293T StAR-luciferase reporter, SF-1/DAX-1 repression relief | inhibition, % at 6.8 µM | hit rate 1.1% among 370,000 | AID 652010;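 active means inhibition above the mean over all tested compounds plus 3 SD, cut at about 3.6% in these data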;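 further: 0% = DAX-1 cells with DMSO and 100% = cells lacking DAX-1 with DMSO; higher inhibition means more luminescence from relief of DAX-1 repression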
ssDAF12 agonist = activators of S. stercoralis DAF-12 nuclear receptor. activation, % at 6.8 µM. AID 652126. HEK293 ssDAF-12/GRIP1 lit1-tk-luc reporter, luminescence; % of 3 µM dafachronic acid response. hit rate 1% among 370,000;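 active means activation above the mean over all tested compounds plus 3 SD, cut at about 0.9% in these data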;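 further: 0% = DMSO-only wells and 100% = 3 µM delta7-dafachronic acid wells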
SMARCA2 activ = activators of SMARCA2 function; hit rate 1% among 370,000; MG213 cells, MMTV-luciferase reporter, dexamethasone, overnight; activation, % at 9.1 µM; AID 652017; in the data active means activation above about 7.8%;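 further: 0% = vehicle wells and 100% = reference activator wells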
hgDAF-12 ag = activates the H. glycines DAF-12 receptor ligand-binding domain | HEK293 GAL4-hgDAF12 UAS-luciferase reporter, agonist luminescence; normalized to butyrate control | activation, % at 6.8 µM | hit rate 1.8% among 370,000;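 active means activation above a cutoff set at the mean of all screened compounds plus 3 SD, cut at about 10% in these data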;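 further: 0% = DMSO wells and 100% = sodium butyrate wells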
DAX1 inh-2 = inhibits human nuclear receptor DAX1; inhibition, % at 6.75 µM; hit rate 0.99% among 340,000; HEK293 Gal4-DAX1 luciferase reporter, luminescence;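 active means inhibition above the mean over all tested compounds plus 3 SD, cut at about 4.2% in these data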;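 further: 0% = DAX1-transfected cells with DMSO and 100% = empty-vector control cells with DMSO; inhibition shows as a rise in luminescence from relieved DAX1 repression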
hcDAF-12 act = H. contortus DAF-12 activation, primary screen. HEK293 hcDAF-12 lit1-tk-luc reporter, luminescence; 0% DMSO, 100% Δ7-dafachronic acid. activation, % at 6.8 µM. hit rate 1.4% among 370,000. AID 652067;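 active means activation above the mean of all tested compounds plus 3 SD, cut at about 5.5% in these data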;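 further: 100% = response to 3 µM Δ7-dafachronic acid high control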
DAX1 conf = confirmation of human DAX1 (NR0B1) inhibitors | shares compounds with DAX1 inh-1 | HEK293T StAR-promoter luciferase reporter, SF-1/DAX-1 repression | hit rate 87% among 2,400 | AID 652134 | inhibition, % at 6.8 µM;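 active means inhibition above the average of every tested compound plus 3 SD, cut at about 3.8% in these data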;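 further: 0% = DAX-1 cells with DMSO and 100% = no DAX-1 control cells with DMSO; active compounds raise luminescence by relieving repression of the StAR reporter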
SF1 mutant ctr = counter-screen for DAX1 inhibitors: nonselective inhibitors with SF-1 AF2 mutant | shares compounds with DAX1 inh-1 | HEK293 StAR-luciferase, luminescence | inhibition, % at 6.8 µM | hit rate 78% among 2,400;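 active means inhibition above the mean of all tested compounds plus 3 SD, cut at about 3% in these data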;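 further: 0% = DAX-1 transfected cells with DMSO and 100% = cells without DAX-1 with DMSO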
LXR ag = counter-screen for hcDAF-12 agonists: agonists of human LXR-beta; shares compounds with hcDAF-12 act; AID 743027; 3,400 tested, under 10 active; HEK293 Gal4-LXR tk-luc reporter, luminescence, 24 h; normalized: DMSO 0%, positive control 100%; activation, % at 6.8 µM;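 active means mean percent activation of the reporter above a cutoff set as the average over tested compounds plus their standard deviation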
Target sequence (P55055 whole entry, looked up, the tested form may be a part): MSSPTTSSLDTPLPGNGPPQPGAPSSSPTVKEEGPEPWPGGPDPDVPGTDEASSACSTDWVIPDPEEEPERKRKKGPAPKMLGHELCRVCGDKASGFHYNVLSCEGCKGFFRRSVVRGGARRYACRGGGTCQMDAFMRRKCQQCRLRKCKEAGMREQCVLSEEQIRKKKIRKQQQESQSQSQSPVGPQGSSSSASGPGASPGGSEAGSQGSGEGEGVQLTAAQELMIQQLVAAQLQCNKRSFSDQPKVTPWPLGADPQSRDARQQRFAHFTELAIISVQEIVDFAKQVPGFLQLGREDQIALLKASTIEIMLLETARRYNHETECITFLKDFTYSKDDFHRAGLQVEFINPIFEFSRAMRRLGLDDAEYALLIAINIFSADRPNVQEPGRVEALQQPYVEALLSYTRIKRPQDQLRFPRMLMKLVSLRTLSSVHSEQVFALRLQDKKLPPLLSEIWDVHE
hcDAF12 conf = confirmation of H. contortus DAF-12 agonists; shares compounds with hcDAF-12 act; HEK293 hcDAF-12 lit1-tk-luc reporter, luminescence; % of Δ7-dafachronic acid response; activation, % at 6.8 µM; hit rate 61% among 3,400; AID 743032;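 active means mean activation across triplicate tests above the threshold derived from the earlier primary screen, cut at about 5.5% in these data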;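 further: 0% = DMSO only wells and 100% = 3 µM Δ7-dafachronic acid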
hgDAF12 conf = hgDAF-12 agonism, confirmation assay; shares compounds with hgDAF-12 ag; activation, % at 6.8 µM; HEK293 GAL4-hgDAF12 luciferase reporter, agonist mode; percent of butyrate response; hit rate 80% among 3,300;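 active means mean activation over triplicate wells above the hit cutoff derived from the earlier primary screen, cut at about 11% in these data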;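 further: 0% = DMSO low control and 100% = 2 mM sodium butyrate high control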
LXR ag 2 = activates human LXR-beta, counter-screen for DAF-12 agonists. AID 743051. activation, % at 6.8 µM. shares compounds with hgDAF-12 ag. 3,300 tested, under 10 active. HEK293 Gal4-LXR luciferase reporter, 24 h;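 active means mean activation of the triplicate above a set limit carried over from the primary screen, none filed active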
* = called active by the depositor.

`O=C1c2ccccc2-c2c1c1ccccc1c(=O)n2-c1ccccc1` gave DAX1 inh-1 0, ssDAF12 agonist -1, SMARCA2 activ -3, hgDAF-12 ag -3, DAX1 inh-2 1 and hcDAF-12 act 0.
`CCCOC(=O)c1cc(=O)[nH]c2ccccc12` gave DAX1 inh-1 -1, ssDAF12 agonist -2, SMARCA2 activ 4, hgDAF-12 ag 0, DAX1 inh-2 0 and hcDAF-12 act -1.
Screening Fc1ccc2nc(N3CCCC3)sc2c1 returned DAX1 inh-1 5.2*, ssDAF12 agonist -1, SMARCA2 activ 4, hgDAF-12 ag 28*, DAX1 inh-2 1, hcDAF-12 act 5, DAX1 conf 7.9*, SF1 mutant ctr 5.0*, hgDAF12 conf 15* and LXR ag 2 1.
`CCN(CCn1cccn1)C(=O)CCc1nnc(Cc2c[nH]c3ccccc23)o1` gave DAX1 inh-1 0, ssDAF12 agonist 0, SMARCA2 activ -3, hgDAF-12 ag 1, DAX1 inh-2 0 and hcDAF-12 act 5.
O=C(Nc1nc2cc3c(cc2s1)OCO3)c1cccc(N2C(=O)CCC2=O)c1 was read as DAX1 inh-1 1, ssDAF12 agonist -1, SMARCA2 activ 4, hgDAF-12 ag 3, DAX1 inh-2 4 and hcDAF-12 act -1.
CC(C)c1ccc(NC(=O)c2ccccc2NC(=O)C2CC=CCC2C(=O)O)cc1 (configuration not stated) was read as DAX1 inh-1 8.3*, ssDAF12 agonist 0, SMARCA2 activ 3, hgDAF-12 ag 15*, DAX1 inh-2 5.5*, hcDAF-12 act 3, DAX1 conf 3, SF1 mutant ctr 3.6*, hgDAF12 conf 7 and LXR ag 2 0.
For Cc1ccc(S(=O)(=O)N2CCN(C(=O)COC(=O)COc3ccc(Cl)c(C)c3)CC2)c(C)c1 the results were DAX1 inh-1 -1, ssDAF12 agonist -1, SMARCA2 activ 4, hgDAF-12 ag -3, DAX1 inh-2 0 and hcDAF-12 act 0.
Screening COc1ccc(-c2cn3cc(C)ccc3n2)cc1OC returned DAX1 inh-1 4.9*, ssDAF12 agonist 0, SMARCA2 activ 6, hgDAF-12 ag 19*, DAX1 inh-2 -1, hcDAF-12 act 4, DAX1 conf 12*, SF1 mutant ctr 6.6*, hgDAF12 conf 18* and LXR ag 2 1.
Screening COc1ccc(Cc2c(-c3ccc(C#N)cc3)nc3c4ccccc4ccn23)c(C)c1 returned DAX1 inh-1 -1, ssDAF12 agonist -1, SMARCA2 activ -1, hgDAF-12 ag 5 and hcDAF-12 act 2.
`CCc1ccc(NC(=O)c2noc3c2CCCCC3)cc1` gave DAX1 inh-1 5.7*, ssDAF12 agonist 1.2*, SMARCA2 activ 6, hgDAF-12 ag 15*, DAX1 inh-2 4.8*, hcDAF-12 act 5, DAX1 conf 16*, SF1 mutant ctr 9.0*, hgDAF12 conf 20* and LXR ag 2 1.
Screening Cc1nnc(NC(=O)CC(NC(=O)C(F)(F)F)c2ccccc2)s1 (configuration not stated) returned DAX1 inh-1 0, ssDAF12 agonist -1, SMARCA2 activ 0, hgDAF-12 ag 0, DAX1 inh-2 1 and hcDAF-12 act 0.
CN(C)c1ccc(N=Nc2ccc3ncccc3c2)cc1 was read as DAX1 inh-1 9.3*, ssDAF12 agonist 1.5*, SMARCA2 activ 4, hgDAF-12 ag 20*, DAX1 inh-2 5.8*, hcDAF-12 act 6.0*, DAX1 conf 22*, SF1 mutant ctr 7.3*, hgDAF12 conf 21* and LXR ag 2 1.
`O=C(Nc1ccccc1)OCCc1ccccn1` gave DAX1 inh-1 9.3*, ssDAF12 agonist -1, SMARCA2 activ 7, hgDAF-12 ag 14*, DAX1 inh-2 5.8*, hcDAF-12 act 4, DAX1 conf 7.4*, SF1 mutant ctr 4.2*, hgDAF12 conf 11* and LXR ag 2 1.
For O=C(Nc1ccc2c(c1)CCC2)Nc1ccccc1Cl the results were DAX1 inh-1 8.8*, ssDAF12 agonist 0, SMARCA2 activ 5, hgDAF-12 ag 14*, DAX1 inh-2 1, hcDAF-12 act 3, DAX1 conf 9.8*, SF1 mutant ctr 7.8*, hgDAF12 conf 22* and LXR ag 2 1.
For COc1ccc(C(=O)Nc2nc3ccccc3c(=O)[nH]2)cc1 the results were DAX1 inh-1 6.3*, ssDAF12 agonist 1.1*, SMARCA2 activ 3, hgDAF-12 ag 19*, DAX1 inh-2 2, hcDAF-12 act 6.9*, DAX1 conf 14*, SF1 mutant ctr 8.8*, LXR ag 1, hcDAF12 conf 5, hgDAF12 conf 17* and LXR ag 2 1.
`Cc1ccc(S(=O)(=O)N(C)c2ccccc2C(=O)N2CCCC2)cc1` gave DAX1 inh-1 -1, ssDAF12 agonist -1, SMARCA2 activ 1, hgDAF-12 ag 1, DAX1 inh-2 0 and hcDAF-12 act 0.
For Cc1ccc(C)c(NC(=O)c2ccc3c(=O)n4c(nc3c2)CCC4)c1 the results were DAX1 inh-1 3, ssDAF12 agonist -1, SMARCA2 activ 2, hgDAF-12 ag 8, DAX1 inh-2 0 and hcDAF-12 act 2.
